From the supplement of paper PMC12808144
A number with no mark means an inactive call.

Each compound was assayed on Mel-DCC-11-R (assay: cell viability relative to DMSO control (fraction of DMSO control); higher = less cytotoxic, active = 0.8 or less). Settings: 1 µM; 120 h; vemurafenib co-treatment 0 µM.
Experimental: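 Same 315-drug TargetMol library at 1 µM in duplicate, 120 h, ATPlite luminescence normalised to DMSO controls, on the vemurafenib-resistant subline Mel-DCC-11-R cultured alone or with 8 µM vemurafenib co-treatment (Mel-DCC-11-R + V).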
In the case of `CC(=O)c1c(C)c2cnc(Nc3ccc(N4CCNCC4)cn3)nc2n(C2CCCC2)c1=O.Cl` [Palbociclib hydrochloride], the cell viability is reported as 1.46. With `CN(C)C(=O)COC(=O)Cc1ccc(OC(=O)c2ccc(N=C(N)N)cc2)cc1.CS(=O)(=O)O` [Camostat mesilate] the cell viability was 1.1. Compound `CNC(=O)c1ccc(N2C(=S)N(c3ccc(C#N)c(C(F)(F)F)c3)C(=O)C2(C)C)cc1F` [Enzalutamide] has a cell viability of 0.889. In the case of `CNC(=O)c1ccccc1Sc1ccc2c(/C=C/c3ccccn3)n[nH]c2c1` [Axitinib], the cell viability is reported as 0.981. Work on `Cl.Cl.Cl.Cl.Cl.Cl.Cl.Cl.c1cc(CN2CCCNCCNCCCNCC2)ccc1CN1CCCNCCNCCCNCC1` [AMD 3100 octahydrochloride] yielded a cell viability of 0.999. `CCN1CCN(Cc2ccc(Nc3ncc(F)c(-c4cc(F)c5nc(C)n(C(C)C)c5c4)n3)nc2)CC1.CS(=O)(=O)O` [abemaciclib mesylate] showed a cell viability of 1.8. For `Nc1nc(=S)c2[nH]cnc2[nH]1` [Thioguanine], the cell viability was 1.31. `CS(=O)(=O)c1ccc(C2=C(c3ccccc3)C(=O)OC2)cc1` [Rofecoxib] was tested, and the cell viability was 0.862. For `CNC(=O)c1cc(Oc2ccc(NC(=O)Nc3ccc(Cl)c(C(F)(F)F)c3)cc2)ccn1.Cc1ccc(S(=O)(=O)O)cc1` [Sorafenib tosylate], the cell viability was 1.02. With `COc1c2occc2cc2ccc(=O)oc12` [8-Methoxypsoralen] the cell viability was 1.05. `CC(=O)O[C@@]12CO[C@@H]1C[C@H](O)[C@@]1(C)C(=O)[C@H](O)C3=C(C)[C@@H](OC(=O)[C@H](O)[C@@H](NC(=O)OC(C)(C)C)c4ccccc4)C[C@@](O)([C@@H](OC(=O)c4ccccc4)[C@H]21)C3(C)C` [Docetaxel] showed a cell viability of 1.07. `CCN(CC)CCNC(=O)c1c(C)[nH]c(/C=C2\C(=O)Nc3ccc(F)cc32)c1C` [Sunitinib] showed a cell viability of 1.16. `Clc1ccc(C(c2ccccc2Cl)C(Cl)Cl)cc1` (stereo not given) [Mitotan] showed a cell viability of 1. `c1cn2cc(-c3ccc4cn[nH]c4c3)nc(Nc3ccc(N4CCOCC4)cc3)c2n1` [Entospletinib] gave a cell viability of 0.904. `Nc1ncn([C@H]2C[C@H](O)[C@@H](CO)O2)c(=O)n1` [Decitabine] gave a cell viability of 1.31. Work on `O=c1cc(-c2ccc(O)cc2)oc2cc(O)cc(O)c12` [Apigenin] yielded a cell viability of 0.972. For `CC(C)C[C@H](NC(=O)[C@H](Cc1ccccc1)NC(=O)c1cnccn1)B(O)O` [Bortezomib], the cell viability was 0.0464 (active). Work on `COc1cc2c(Oc3ccc4[nH]c(C)cc4c3F)ncnc2cc1OCCCN1CCCC1` [Cediranib] yielded a cell viability of 0.853. `CC(C)=CCC/C(C)=C/CC/C(C)=C/CC/C(C)=C/CC1=C(C)C(=O)c2ccccc2C1=O` [Menatetrenone] was tested, and the cell viability was 1.11. `NC(=O)c1ncn([C@@H]2O[C@H](CO)[C@@H](O)[C@H]2O)c1N` [AICAR (Acadesine)] was tested, and the cell viability was 1.12.

Same assay, conditions: 1 µM; 120 h; vemurafenib co-treatment 8 µM
`CC(=O)c1c(C)c2cnc(Nc3ccc(N4CCNCC4)cn3)nc2n(C2CCCC2)c1=O.Cl` [Palbociclib hydrochloride] was tested, and the cell viability was 1.08. Compound `CN(C)C(=O)COC(=O)Cc1ccc(OC(=O)c2ccc(N=C(N)N)cc2)cc1.CS(=O)(=O)O` [Camostat mesilate] has a cell viability of 1.21. In the case of `CNC(=O)c1ccc(N2C(=S)N(c3ccc(C#N)c(C(F)(F)F)c3)C(=O)C2(C)C)cc1F` [Enzalutamide], the cell viability is reported as 1.09. In the case of `CNC(=O)c1ccccc1Sc1ccc2c(/C=C/c3ccccn3)n[nH]c2c1` [Axitinib], the cell viability is reported as 1.03. `Cl.Cl.Cl.Cl.Cl.Cl.Cl.Cl.c1cc(CN2CCCNCCNCCCNCC2)ccc1CN1CCCNCCNCCCNCC1` [AMD 3100 octahydrochloride] showed a cell viability of 0.984. For `CCN1CCN(Cc2ccc(Nc3ncc(F)c(-c4cc(F)c5nc(C)n(C(C)C)c5c4)n3)nc2)CC1.CS(=O)(=O)O` [abemaciclib mesylate], the cell viability was 0.723 (active). Work on `Nc1nc(=S)c2[nH]cnc2[nH]1` [Thioguanine] yielded a cell viability of 0.933. For `CS(=O)(=O)c1ccc(C2=C(c3ccccc3)C(=O)OC2)cc1` [Rofecoxib], the cell viability was 0.825. Work on `CNC(=O)c1cc(Oc2ccc(NC(=O)Nc3ccc(Cl)c(C(F)(F)F)c3)cc2)ccn1.Cc1ccc(S(=O)(=O)O)cc1` [Sorafenib tosylate] yielded a cell viability of 1.1. Work on `COc1c2occc2cc2ccc(=O)oc12` [8-Methoxypsoralen] yielded a cell viability of 1.19. In the case of `CC(=O)O[C@@]12CO[C@@H]1C[C@H](O)[C@@]1(C)C(=O)[C@H](O)C3=C(C)[C@@H](OC(=O)[C@H](O)[C@@H](NC(=O)OC(C)(C)C)c4ccccc4)C[C@@](O)([C@@H](OC(=O)c4ccccc4)[C@H]21)C3(C)C` [Docetaxel], the cell viability is reported as 0.609 (active). With `CCN(CC)CCNC(=O)c1c(C)[nH]c(/C=C2\C(=O)Nc3ccc(F)cc32)c1C` [Sunitinib] the cell viability was 0.564 (active). In the case of `Clc1ccc(C(c2ccccc2Cl)C(Cl)Cl)cc1` (stereo not given) [Mitotan], the cell viability is reported as 0.82. With `c1cn2cc(-c3ccc4cn[nH]c4c3)nc(Nc3ccc(N4CCOCC4)cc3)c2n1` [Entospletinib] the cell viability was 0.877. `Nc1ncn([C@H]2C[C@H](O)[C@@H](CO)O2)c(=O)n1` [Decitabine] was tested, and the cell viability was 0.968. With `O=c1cc(-c2ccc(O)cc2)oc2cc(O)cc(O)c12` [Apigenin] the cell viability was 0.991. With `CC(C)C[C@H](NC(=O)[C@H](Cc1ccccc1)NC(=O)c1cnccn1)B(O)O` [Bortezomib] the cell viability was 0.048 (active). With `COc1cc2c(Oc3ccc4[nH]c(C)cc4c3F)ncnc2cc1OCCCN1CCCC1` [Cediranib] the cell viability was 0.728 (active). `CC(C)=CCC/C(C)=C/CC/C(C)=C/CC/C(C)=C/CC1=C(C)C(=O)c2ccccc2C1=O` [Menatetrenone] gave a cell viability of 1.18. For `NC(=O)c1ncn([C@@H]2O[C@H](CO)[C@@H](O)[C@H]2O)c1N` [AICAR (Acadesine)], the cell viability was 1.21.
